Results as given in PubChem BioAssay AID1508622 (National Center for Advancing Translational Sciences (NCATS), 2021).
Activity calls are given as the source filed them. Calls follow the shape of the dose curve; as a rule, active = well fitted activation curve with a large enough effect; inconclusive = small, poorly fitted or top-dose-only effect; inactive = no such curve, though single readings can be large or run the other way.

Experiment: Confirmatory qHTS for Identification of Small Molecule Activators of Huntingtin-Antisense Promoter Activity
Conditions: HEK293 HTT-AS promoter firefly luciferase reporter, 24 h; series mostly up to 57.5 µM; activity change, positive = activation: at the top concentration
Summary of the method: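 HEK293 luciferase reporter cells, 2,500/well, cultured 24 h, then exposed to compounds at up to 57.5 uM final for 24 h at 37C. Firefly luciferase luminescence read; normalized to vehicle (0%) and zero RLU (-100%).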
Potency is read from the fitted curve at half-maximal effect.

Activity change, positive = activation, inactive:
COc1ccc(CCNc2nc3c(c(=O)n(C)c(=O)n3C)n2Cc2ccc(F)cc2)cc1OC -52.7%, CCc1ccc(-n2c(SCC(=O)NC(C)CC)nc3n[nH]c(C)c3c2=N)cc1 (stereo not drawn) -9.19%, Clc1ccc(N2CCN(c3ncnc4c3nc3n4CCCC3)CC2)cc1 -85.8%, O=C(CSc1nccn1Cc1ccc(F)cc1)Nc1nc2ccccc2s1 -21.3%, Cc1cccc(CN2C(=O)N(c3ccc(C(C)C)cc3)S(=O)(=O)c3ccccc32)c1 -26.1%, CCCCCNS(=O)(=O)c1ccc(N2CCCCS2(=O)=O)cc1 -92.2%, CCc1c(C)sc2c1CCN(C(=O)Nc1ccc(F)c(Cl)c1)C2c1ccc(F)cc1 (stereo not drawn) -76.5%, Cc1ccc(Cl)cc1-n1ncc2c(NCCCc3ccccc3)ncnc21 -20.6%, Cc1cccc(-n2nc(C)c(C(=O)Nc3cc(C)ccc3C)c2-n2cccc2)c1 -22.1%, Cc1ccc(CN2CCSc3ccc(C(=O)NCC(C)c4ccccc4)cc32)cc1 (stereo not drawn) 7.41%, CC(=O)N1CCCc2cc(S(=O)(=O)N(C)CC(=O)Nc3ccc(F)cc3Cl)ccc21 -30.4%, Cc1nc2nncn2c(NCc2ccc(Cl)cc2)c1C -93.3%, CCN(Cc1ccccc1)C(=O)C1CCC(CNS(=O)(=O)c2ccc3c(c2)CCCC(=O)N3)CC1 (stereo not drawn) -66%, O=C(c1cccs1)N(Cc1cccnc1)c1nc2c(F)cc(F)cc2s1 -58.2%, CCCc1cc(N2CCN(c3ccccc3F)CC2)n2cnnc2n1 -69.4%, CCC(=O)N1CCCc2cc(S(=O)(=O)N3CCC(C(=O)Nc4ccc(F)c(F)c4)CC3)ccc21 -38.3%, COc1ccc(C(=O)Nc2ccc(-c3cc4ccccc4oc3=O)c(C)c2)cc1Br -18.9%, CCc1c(C)nc2nncn2c1Nc1ccc(C(C)C)cc1 -35%, CCC1CCCCN1C(=O)CSc1nc(-c2ccc(OC)c(OC)c2)cc(C(F)(F)F)n1 (stereo not drawn) -30.3%, CCC(=O)N1CCc2cc(S(=O)(=O)NCCC(=O)Nc3ccc(CC)cc3)ccc21 -20.6%, COc1ccc(CCNc2ncnc3onc(C)c23)c(OC)c1 -71.8%, Fc1cc(Br)ccc1Nc1c2c(nc3nc(-c4cccs4)nn13)CCCC2 -49.7%, Cc1oc(-c2ccc(C(=O)NCc3ccc(Cl)cc3)cc2)nc1CS(=O)(=O)c1ccccc1 -20%, CCC(=O)C1=C(c2cccc([N+](=O)[O-])c2)N(C(=O)CC)n2c(nnc2C2CCCCC2)S1 -47.3%, CC(C)[C@H](CO)Nc1nc(Nc2ccc(C(=O)O)c(Cl)c2)c2ncn(C(C)C)c2n1 -3.92%, COc1cccc(NC(=O)c2oc3ccc(S(=O)(=O)N4CCCCCC4)cc3c2C)c1 -22.1%, CCCCC(CC)CNC(=O)Cc1ccc(-n2c(=O)[nH]c3ccccc3c2=O)cc1 (stereo not drawn) -28.7%, CCc1ccc(NC(=O)Nc2cn(C)c(=O)c3ccccc23)cc1 -34.6%, COc1cccc(N2CCN(C(=O)c3ccc4nc(N5CCC(C)CC5)sc4c3)CC2)c1 -71.7%, Cc1ccc(NC(=O)c2ccc(C)c(S(=O)(=O)N3CCCCCC3)c2)cc1 -54.7%, CCOc1ccc(-c2nc(CSCC(=O)NCCc3ccccc3)c(C)o2)cc1 -47.2%, Cc1ccc(C(=O)Nc2nc(-c3nnn(-c4cccc(Cl)c4C)c3C)ns2)cc1C -64.7%, COc1ccc(C2c3c(-c4c(C)cc(C)cc4O)n[nH]c3C(=O)N2Cc2ccco2)cc1 (stereo not drawn) -38.1%, Cc1ccccc1C(=O)Nc1nc(-c2ccc(Br)cc2)ns1 -93.2%, COc1ccc(-c2cc(C)no2)cc1S(=O)(=O)N1CCN(c2ccccc2F)CC1 -43.3%, CC1Cc2cc(S(=O)(=O)NCc3ccccc3)ccc2N1C(=O)C1CCC1 (stereo not drawn) -69.3%, CN(C)c1ccc(C(=O)Nc2sc(Nc3ccccc3)nc2C(N)=O)cc1 -12.3%

Potency, active:
CCc1ccc2c(c1)-c1ccccc1S(=O)(=O)N2CC(=O)N1CCC(C)CC1 12 µM
